Common to all, as to assay: yeast three-hybrid, YBZ-1, SC-Leu-His + 0.5 mM 3-AT, 4 days
What all share (settings): tags: N-Gal4 AD-HA kept; label: inside an RPR1-promoter hybrid RNA with tandem MS2 sites; ssRNA

The target in assay [1] is PUM1 PUF domain R1-YWR (Homo sapiens, UniProt Q14671 828-1176, S863Y;R864W;Q867R). Put shortly: (§1)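 Sequencing with Illumina followed PCR amplification of the repeat regions from transformants grown four days on SC-Leu (input) or SC-Leu-His + 0.5 mM 3-AT (selection). The transformants were strain YBZ-1 with a LexA–MS2 coat fusion and a HIS3 reporter, carrying Pumilio-1 PUF domain libraries and matching RNA elements. The interaction score is the log change in variant frequency from input to selection, computed in log2 with a pseudocount of 1 for absent variants.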

The target in assay [2] is PUM1 PUF domain R3-MRS (Homo sapiens, UniProt Q14671 828-1176, C935M;Q939S). Put shortly: as §1
Assay [3] has as its target PUM1 PUF domain R7-RQL (Homo sapiens, UniProt Q14671 828-1176, S1079R;N1080Q;E1083L). Summed up: as §1
In assay [4] the target is PUM1 PUF domain R4-GNR (Homo sapiens, UniProt Q14671 828-1176, N971G;H972N;Q975R). Put shortly: as §1

As to “GGCUAGAACUAGUGGAUCCCCCGGCGCCCGGCGGCUCGAGCCCGGGUAAGUGUAAAUUGUCUGCAUGCCGCCGGGCGCCAUGCCUGCAGGUCGACUCUAGAAAACAUG”, the binding signal in assay [1] is 4.46 log2 enrichment (interaction score). As to “GGCUAGAACUAGUGGAUCCCCCGGCGCCCGGCGGCUCGAGCCCGGGUAAGUGUAAGUAGUCUGCAUGCCGCCGGGCGCCAUGCCUGCAGGUCGACUCUAGAAAACAUG”, the binding signal in assay [2] is 4.95 log2 enrichment (interaction score). As to “GGCUAGAACUAGUGGAUCCCCCGGCGCCCGGCGGCUCGAGCCCGGGUAAGUUUAAAUAGUCUGCAUGCCGCCGGGCGCCAUGCCUGCAGGUCGACUCUAGAAAACAUG”, in assay [3], the binding signal is 3.63 log2 enrichment (interaction score). Take “GGCUAGAACUAGUGGAUCCCCCGGCGCCCGGCGGCUCGAGCCCGGGUAAGUGUAUAUAGUCUGCAUGCCGCCGGGCGCCAUGCCUGCAGGUCGACUCUAGAAAACAUG”: in assay [4], the binding signal is 3.44 log2 enrichment (interaction score).

These data come from article PMC8384837, “Expanding the binding specificity for RNA recognition by a PUF domain”.
